From PubChem
Shown is part of a subset that was picked to be rich in hits.
RT RNaseH block: inhibitors of HIV-1 reverse transcriptase RNase H; P04585; RT-RNase H RNA/DNA duplex cleavage, fluorescence; inhibition, % at 10 µM; hit rate 1.9% among 65,000; AID 565; in the data active means inhibition above about 50%
Hits are given with their value.

How did Cc1ccc(-c2nnn(CC(=O)N(Cc3ccccc3)C(C(=O)NC3CCCC3)c3ccncc3)n2)o1 (centres undefined) do in these assays?
RT RNaseH block: inactive

How did CCc1ccc(C2C(C#N)=C(N)SC(N)=C2C#N)s1 do in these assays?
RT RNaseH block: inactive

How did CC(NC(=O)Nc1nnc(C(F)(F)F)s1)N1C(=O)C2C3C=CC(C3)C2C1=O (centres undefined) do in these assays?
RT RNaseH block: inactive

How did O=C(NCc1ccco1)c1cccc(NC(=O)c2ccccc2)c1 do in these assays?
RT RNaseH block: inactive

What do the screens show for `COC(=O)/C=c1\sc2ncnn2c1=O`?
RT RNaseH block: 56

What do the screens show for `CCc1nnc(NC(=O)C2CCCN2S(=O)(=O)c2ccc(C)cc2)s1` (centres undefined)?
RT RNaseH block: inactive

How did O=C(Cc1ccc(F)cc1)Nc1c2c(nn1-c1cccc(Cl)c1)CS(=O)C2 (centres undefined) do in these assays?
RT RNaseH block: inactive

How did Cn1c(=O)[nH]c(=O)c2[nH]c(CN3CCN(C(=O)c4ccco4)CC3)nc21 do in these assays?
RT RNaseH block: inactive

How did COc1cc(C2c3c(oc4ccccc4c3=O)C(=O)N2Cc2ccncc2)ccc1O (centres undefined) do in these assays?
RT RNaseH block: inactive

What do the screens show for `COc1ccc(CCNC(=O)c2cc(-c3cc(C)c(C)cc3O)n[nH]2)cc1OC`?
RT RNaseH block: inactive

What do the screens show for `Cc1cccc(CSc2nnc(-c3ccccn3)n2N)c1`?
RT RNaseH block: 52

How did Cc1cc(-c2ccco2)c(C#N)c2nc3ccccc3n12 do in these assays?
RT RNaseH block: inactive

How did NC(=O)CNC1CC(=O)N(CCc2ccccc2)C1=O (centres undefined) do in these assays?
RT RNaseH block: inactive

How did Cc1cccc(N2CCN(C(=O)C3CCCN(S(=O)(=O)c4cnc[nH]4)C3)CC2C)c1 (centres undefined) do in these assays?
RT RNaseH block: inactive

What do the screens show for `CCCCNC(=O)C(C#N)c1nc2ccccc2nc1N1CCN(c2ccccc2F)CC1` (centres undefined)?
RT RNaseH block: inactive

Results for Cc1cc(C(=O)CSc2nnnn2-c2ccc(Cl)cc2)c(C)n1CC1CCCO1 (centres undefined) ?
RT RNaseH block: 63

How did Cc1ccc(-c2nnn(CC(=O)N(c3ccccc3)C(C(=O)NC3CCCC3)c3ccco3)n2)o1 (centres undefined) do in these assays?
RT RNaseH block: 60

How did Cc1cc2oc(=O)cc(COC(=O)c3cccc(N(C)C)c3)c2cc1C do in these assays?
RT RNaseH block: inactive

What do the screens show for `CCc1nnc(NC(=O)C2Cc3ccccc3CN2S(=O)(=O)c2cccs2)s1` (centres undefined)?
RT RNaseH block: 50

What do the screens show for `O=C1CC(N2CCC(c3nc4ccccc4s3)CC2)C(=O)N1` (centres undefined)?
RT RNaseH block: inactive

Results for Cc1ccc(C(=O)NCC(=O)OCC(=O)c2c(N)n(C)c(=O)n(C)c2=O)s1 ?
RT RNaseH block: inactive

Results for CCOCCn1c(SCc2c(F)cccc2Cl)nc2c1c(=O)[nH]c(=O)n2C ?
RT RNaseH block: inactive

How did O=C(CSc1ncc(-c2ccc(F)cc2)[nH]1)NCc1ccco1 do in these assays?
RT RNaseH block: inactive

Results for O=C(Nc1nnc(-c2ccc3c(c2)CCCC3)o1)C1COc2ccccc2O1 (centres undefined) ?
RT RNaseH block: inactive

How did CCC(CO)n1cnnc1-c1ccncc1 (centres undefined) do in these assays?
RT RNaseH block: inactive

What do the screens show for `COc1cc2cc3c(N)c(C(=O)NCc4ccco4)sc3nc2cc1OC`?
RT RNaseH block: inactive

How did CC1(C)Cc2c(C#N)c(N3CCN(C(=O)c4ccco4)CC3)nc(-c3ccco3)c2CS1 do in these assays?
RT RNaseH block: 55

How did CS(=O)(=O)N1CCN(C(=O)c2ccccc2F)CC1 do in these assays?
RT RNaseH block: inactive

What do the screens show for `NC(=O)c1sc2nc(N3CCCCC3)c3c(c2c1N)CCCC3`?
RT RNaseH block: inactive

Results for C=CCn1c(N)c(C(=O)N2CCN(C)CC2)sc1=S ?
RT RNaseH block: inactive

What do the screens show for `CCOC(=O)c1c(N)sc(C(=O)N2CCCC2)c1C`?
RT RNaseH block: inactive

What do the screens show for `Cc1cc2oc3c(c(=O)c2cc1C)C(c1cccc(Br)c1)N(Cc1ccco1)C3=O` (centres undefined)?
RT RNaseH block: inactive

How did O=C(C1CCN(S(=O)(=O)c2cccs2)CC1)N1CCc2ccccc2C1 do in these assays?
RT RNaseH block: inactive

Results for O=C(c1ccccc1)c1nc[nH]c1C(=O)Nc1ccccc1 ?
RT RNaseH block: inactive

What do the screens show for `Cc1cc(NC(=O)CC(C)(C)C)nc2c1c(=O)oc1ccccc12`?
RT RNaseH block: inactive

How did CC(Oc1ccc(Cl)cc1Cl)C(=O)NCCCN1CCOCC1 (centres undefined) do in these assays?
RT RNaseH block: inactive

What do the screens show for `CC(C)CC1C(C#N)=C(N)SC(N)=C1C#N`?
RT RNaseH block: 51

What do the screens show for `Cc1nc2ncnn2c(C)c1Cc1ccc(Cl)cc1F`?
RT RNaseH block: inactive

How did O=C(Nc1nnc(C2CC2)s1)C1Cc2ccccc2CN1S(=O)(=O)c1cccs1 (centres undefined) do in these assays?
RT RNaseH block: 59

What do the screens show for `O=C(CCc1ccccc1)Nc1nc2ccc(S(=O)(=O)N3CCOCC3)cc2s1`?
RT RNaseH block: 64

What do the screens show for `COc1ccc(OC)c(S(=O)(=O)NCc2ccccc2)c1`?
RT RNaseH block: inactive
